According to PubChem BioAssay (Tox21):
Inconclusive results are not listed. Calls of active or inactive are those of the source. Unless noted, calls follow the shape of the full dose curve.

Key:
[1] = qHTS assay to identify small molecule agonists of the vitamin D receptor (VDR) signaling pathway - cell viability counter screen (AID 743224; active = well fitted curve in the direction sought with a large enough effect in the repeat runs; an effect the other way counts as inactive or inconclusive; also: series mostly up to about 63 µM; % is scaled to controls: 0 for no effect and ±100 for the full control effect; nearly all actives have a fitted effect of over 50% in size)
Outline: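 Here cell health was gauged by luminescent ATP detection (CellTiter-Glo, 30 min RT) in VDR-bla cells that had been incubated with test compounds for 16 h at 37C and 5% CO2.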

[2] = qHTS assay to identify small molecule antagonists of the vitamin D receptor (VDR) signaling pathway - cell viability counter screen (AID 743225; active = well fitted curve in the direction sought with a large enough effect in the repeat runs; an effect the other way counts as inactive or inconclusive; also: % is scaled to controls: 0 for no effect and ±100 for the full control effect; nearly all actives have a fitted effect of over 50% in size)
Outline: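 VDR-UAS-bla HEK 293T cells were plated and incubated 4 h at 37C, then dosed with compound plus 3 nM (final) 1-alpha,25-dihydroxyvitamin D3 for 16 h. After the 2 h beta-lactamase read, viability in the same wells was read as CellTiter-Glo luminescence after 30 min at room temperature.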

[3] = qHTS assay to identify small molecule agonists of the NFkB signaling pathway (AID 1159509; active = well fitted curve in the direction sought with a large enough effect in the signal ratio in the repeat runs, not every such curve was filed as active; the % refers to the signal ratio; also: series mostly up to about 61 µM; % is scaled to controls: 0 for no effect and ±100 for the full control effect)
Outline: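 NFkB-bla ME-180 cells with a beta-lactamase reporter under an NF-kB response element were plated overnight, treated with compounds in DMSO for 5 hr at 37 C, then loaded with FRET substrate for 1.5 hr at room temperature.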

[4] = qHTS assay to identify small molecule agonists of the NFkB signaling pathway - cell viability counter screen (AID 1159515); also: series mostly up to about 61 µM; % is scaled to controls: 0 for no effect and ±100 for the full control effect; nearly all actives have a fitted effect of over 55% in size
Outline: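 5 hr compound treatment of NFkB-bla ME-180 cells (2,000/well, seeded overnight beforehand), followed by reporter substrate for 1.5 hr. CellTiter-Glo added afterward; luminescence after 30 min RT.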

[5] = qHTS assay to identify small molecule agonists of the endoplasmic reticulum stress response signaling pathway (AID 1159516; active = well fitted activation curve with a large enough effect in the signal ratio in the repeat runs, not every such curve was filed as active; the % refers to the signal ratio; also: % is scaled to controls: 0 for no effect and ±100 for the full control effect)
Outline: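 Reporter HeLa cells (ESRE-beta-lactamase) underwent 5 hr compound incubation at 37 C and 5% CO2 in quantitative HTS format. Detection followed 2 hr of FRET substrate loading at room temperature.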

[6] = qHTS assay to identify small molecule agonists of the endoplasmic reticulum stress response signaling pathway - cell viability counter screen (AID 1159517);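 also: HeLa cells carrying an ER stress response element beta-lactamase reporter; series mostly up to about 61 µM; % is scaled to controls: 0 for no effect and ±100 for the full control effect; nearly all actives have a fitted effect of over 50% in size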
Outline: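 Luminescence readout: CellTiter-Glo, 30 min RT, same wells as the ESRE-bla reporter read. HeLa ESRE-bla, 1,500 cells/well, o/n 37 C; cpd 5 hr 37 C/5% CO2.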

[7] = qHTS assay to identify small molecule agonists of the AP-1 signaling pathway (AID 1159526); also: % is scaled to controls: 0 for no effect and ±100 for the full control effect
[8] = biological target: Nuclear receptor ROR-gamma (Homo sapiens) (UniProt P51449); assay: qHTS assay to identify small molecule antagonists of the retinoid-related orphan receptor gamma (ROR-gamma) signaling pathway (AID 1159521; active = well fitted curve in the direction sought with a large enough effect in the repeat runs; an effect the other way counts as inactive or inconclusive;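 also: CHO cells with doxycycline inducible ROR-gamma driving an RORE luciferase reporter; top concentration of the series differs between compounds; % is scaled to controls: 0 for no effect and ±100 for the full control effect; nearly all actives have a fitted effect of over 50% in size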)
Outline: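 Tet-on ROR-gamma CHO cells with ROR response element-luciferase reporter; compounds added 2 hr before 1 uM doxycycline induction, then 16 hr at 37 C. Antagonism scored as decreased ONE-Glo luminescence.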

[9] = qHTS assay to identify small molecule agonists of the AP-1 signaling pathway - cell viability counter screen (AID 1159525); also: nearly all actives have a fitted effect of over 55% in size
Outline: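 ME-180 AP-1-bla, 2500 cells/well, Opti-MEM + 0.5% dialyzed FBS; overnight 37 °C; cpd 15-pt titration, 5 h 37 °C; CellTiter-Glo 30 min RT; luminescence read; normalised to TOAB and DMSO controls.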

O=C(O)[C@H](O)[C@@H](O)[C@H](O)[C@H](O)CO
inactive: Potency [1] | outcome [2] | outcome [3] | outcome [4] | outcome [5] | outcome [6] | activation [7] 7.9% [at 2.72 µM]

Fc1ccc(Br)cc1
inactive: Potency [1] | outcome [2] | outcome [3] | outcome [4] | outcome [5] | outcome [6] | Potency [8] | Potency [9] | outcome [7]

CC(C)(C)[C@@H](O)[C@@H](Cc1ccc(Cl)cc1)n1cncn1
inactive: Potency [1] | outcome [2] | outcome [3] | outcome [4] | outcome [5] | outcome [6] | Potency [8] | Potency [9] | outcome [7]

COc1cc(Cc2cnc(N)nc2N)cc(OC)c1OC
inactive: Potency [1] | outcome [2] | outcome [3] | outcome [4] | outcome [5] | outcome [6] | outcome [7]

COc1ccc(NC(C)=O)cc1N
inactive: Potency [1] | outcome [2] | outcome [3] | outcome [4] | outcome [5] | outcome [6] | Potency [9] | outcome [7]

c1ccc(OCCOc2ccccc2)cc1
inactive: Potency [1] | outcome [2] | outcome [3] | outcome [4] | outcome [5] | outcome [6] | Potency [8] | Potency [9] | outcome [7]

Cc1ccc(N(C)C)cc1
inactive: Potency [1] | outcome [2] | outcome [3] | outcome [4] | outcome [5] | outcome [6] | Potency [9] | outcome [7]

CC(=O)Nc1ccccc1
inactive: Potency [1] | outcome [2] | outcome [3] | outcome [4] | outcome [5] | outcome [6] | Potency [9] | outcome [7]

COS(C)(=O)=O
inactive: Potency [1] | outcome [2] | outcome [3] | outcome [4] | outcome [5] | outcome [6] | Potency [8] | Potency [9] | outcome [7]
